Reference: PubChem BioAssay (NCI)
This is part of a sample that, as a whole, favours compounds with a hit. Of some 83,000 tested, about 20% had one in any assay.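 96-well plates, one dose, 48 hours. Percent growth reported; active if below 10.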

How the values were obtained:
Assay in all cases: NCI-60 one-dose screen, 48 h (100 = growth as untreated, 0 = no growth, -100 = all killed)
HCT-15 colon = conditions: 10 µM
HT29 colon = conditions: 10 µM
SNB-75 CNS = conditions: 10 µM
SNB-19 CNS = conditions: 10 µM
U251 CNS = conditions: 10 µM
PC-3 prostate = conditions: 10 µM
SK-MEL-5 melanoma = conditions: 10 µM
LOX IMVI melanoma = conditions: 10 µM
SK-MEL-28 melanoma = conditions: 10 µM
SK-MEL-2 melanoma = conditions: 10 µM
SN12C renal = conditions: 10 µM
UO-31 renal = conditions: 10 µM
ACHN renal = conditions: 10 µM
CAKI-1 renal = conditions: 10 µM
A498 renal = conditions: 10 µM
CCRF-CEM leukemia = conditions: 10 µM
MOLT-4 leukemia = conditions: 10 µM
UACC-62 melanoma = conditions: 10 µM unless noted
EKVX NSCLC = conditions: 10 µM
TK-10 renal = conditions: 10 µM unless noted

Measured: growth

O=C(N/N=C/c1ccccc1O)Nc1nn[nH]n1
inactive: HCT-15 colon 91.1% | HT29 colon 104% | SNB-75 CNS 85.7% | SNB-19 CNS 97.4% | U251 CNS 104% | PC-3 prostate 95.6% | SK-MEL-5 melanoma 99.3% | LOX IMVI melanoma 96.4% | SK-MEL-28 melanoma 111% | SK-MEL-2 melanoma 110% | SN12C renal 100% | UO-31 renal 90.2% | ACHN renal 92.8% | CAKI-1 renal 94.8% | A498 renal 94.9% | CCRF-CEM leukemia 98.8% | MOLT-4 leukemia 109%

COc1ccccc1N=Nc1c(O)ccc2cc(S(=O)(=O)O)ccc12
inactive: HCT-15 colon 107% | HT29 colon 96.7% | SNB-75 CNS 69.6% | SNB-19 CNS 100% | U251 CNS 99.5% | PC-3 prostate 92.6% | UACC-62 melanoma 100% | LOX IMVI melanoma 100% | SK-MEL-28 melanoma 111% | SK-MEL-2 melanoma 96.4% | EKVX NSCLC 95.2% | SN12C renal 102% | UO-31 renal 84.7% | TK-10 renal 113% | CCRF-CEM leukemia 105% | MOLT-4 leukemia 104%

C=CC(O)CCC (centres undefined)
inactive: HCT-15 colon 98% | HT29 colon 99.7% | SNB-75 CNS 95.7% | SNB-19 CNS 100% | U251 CNS 92.8% | PC-3 prostate 90% | UACC-62 melanoma 95.9% | LOX IMVI melanoma 98.6% | SK-MEL-28 melanoma 98.3% | SN12C renal 99.5% | UO-31 renal 89.9% | TK-10 renal 102% | ACHN renal 98.5% | CAKI-1 renal 92.1% | A498 renal 108% | CCRF-CEM leukemia 98.4% | MOLT-4 leukemia 110%

CCC/C=C(/C(C)=O)C(=O)OCC
inactive: HCT-15 colon 109% | HT29 colon 111% | SNB-75 CNS 89.2% | SNB-19 CNS 94.8% | U251 CNS 103% | SK-MEL-5 melanoma 112% | UACC-62 melanoma 95.1% | LOX IMVI melanoma 102% | SK-MEL-28 melanoma 122% | SK-MEL-2 melanoma 132% | EKVX NSCLC 168% | SN12C renal 101% | UO-31 renal 101% | TK-10 renal 139% | ACHN renal 103% | CAKI-1 renal 128% | A498 renal 132% | CCRF-CEM leukemia 143% | MOLT-4 leukemia 135%

CCC/C=C(\C)C(C)(C#N)C(=O)OCC (centres undefined)
inactive: HCT-15 colon 113% | HT29 colon 109% | SNB-75 CNS 87.8% | SNB-19 CNS 102% | U251 CNS 102% | SK-MEL-5 melanoma 103% | UACC-62 melanoma 102% | LOX IMVI melanoma 99.9% | SK-MEL-28 melanoma 109% | SK-MEL-2 melanoma 105% | UO-31 renal 100% | TK-10 renal 108% | ACHN renal 106% | CAKI-1 renal 92.3% | A498 renal 98.9% | CCRF-CEM leukemia 90.4% | MOLT-4 leukemia 104%

CC(=O)c1c[nH]c2ccccc12
inactive: HCT-15 colon 101% | HT29 colon 118% | SNB-75 CNS 88.1% | SNB-19 CNS 105% | U251 CNS 95.7% | PC-3 prostate 86.1% | UACC-62 melanoma 97.5% | LOX IMVI melanoma 102% | SK-MEL-28 melanoma 103% | SK-MEL-2 melanoma 161% | EKVX NSCLC 99.2% | SN12C renal 99.2% | TK-10 renal 108% | ACHN renal 107% | CAKI-1 renal 80.1% | A498 renal 103% | CCRF-CEM leukemia 102% | MOLT-4 leukemia 104%

CNS(=O)(=O)c1ccc(Cl)c(Cl)c1
inactive: HCT-15 colon 99.9% | HT29 colon 106% | SNB-75 CNS 87.8% | SNB-19 CNS 106% | U251 CNS 99.3% | SK-MEL-5 melanoma 96.7% | UACC-62 melanoma 86.6% | LOX IMVI melanoma 102% | SK-MEL-28 melanoma 119% | EKVX NSCLC 99% | SN12C renal 92.7% | UO-31 renal 109% | TK-10 renal 89.4% | ACHN renal 99.5% | A498 renal 104% | CCRF-CEM leukemia 104% | MOLT-4 leukemia 84.9%

Cc1cc2nc(CO)[nH]c2cc1C
inactive: HCT-15 colon 107% | HT29 colon 102% | SNB-75 CNS 90.9% | SNB-19 CNS 98% | U251 CNS 108% | SK-MEL-5 melanoma 112% | UACC-62 melanoma 99.7% | LOX IMVI melanoma 110% | SK-MEL-28 melanoma 108% | SK-MEL-2 melanoma 83% | EKVX NSCLC 112% | SN12C renal 105% | UO-31 renal 85.8% | TK-10 renal 131% | ACHN renal 105% | CAKI-1 renal 110% | A498 renal 101% | CCRF-CEM leukemia 93.6% | MOLT-4 leukemia 103%

CC(=O)OCC(=O)[C@@]1(O)CC[C@H]2[C@@H]3CC[C@@H]4C[C@H](O)CC[C@]4(C)[C@H]3C(=O)C[C@@]21C
inactive: HCT-15 colon 106% | HT29 colon 117% | SNB-75 CNS 88.6% | SNB-19 CNS 111% | U251 CNS 102% | SK-MEL-5 melanoma 97.1% | UACC-62 melanoma 103% | LOX IMVI melanoma 101% | SK-MEL-28 melanoma 121% | SK-MEL-2 melanoma 101% | EKVX NSCLC 98.4% | SN12C renal 102% | UO-31 renal 96.3% | TK-10 renal 110% | ACHN renal 107% | CAKI-1 renal 89.4% | A498 renal 91.8% | CCRF-CEM leukemia 74% | MOLT-4 leukemia 79.8%
